Source: PubChem
Rows were chosen to be rich in hits. Some 5.7% of all compounds tested hit in one or more screens of this group.
HT1080-NT tox: kills 2HG-producing HT-1080-NT fibrosarcoma cells | actives 1.6% (n = 360,000) | AID 686970 | HT-1080-NT fibrosarcoma viability, CellTiter-Glo ATP luminescence, 48 h | Potency, µM (titrated, usually from 46.1 µM), inactives show at the top dose activity, negative = less viability, actives largely listed as cytotoxic;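 further: NT is the 2HG producing partner of a matched IDH1 knockdown line; 0% = DMSO-treated cells and -100% = media-only wells without cells; nearly all actives have a fitted effect of over 55% in size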
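Luminescent CellTiter-Glo readout after 48 hours of compound exposure at 37 degrees C defined viability of HT-1080-NT cells. Activity was normalized to DMSO wells and cell-free media wells; concentration-response curves were fitted and assigned curve classes.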
KB-V1 cytotox: KB-V1 MDR subline cytotoxicity | KB-V1 MDR cells viability, CellTiter-Glo, 72 h | Potency, µM (series often up to 46.1 µM), hits mostly cytotoxic | actives 3.4% (n = 400,000); further: nearly all actives have a fitted effect of over 60% in size
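qHTS viability screen in drug-selected KB-V1 MDR cells: 72 h compound treatment at 37 degrees C, ATP luminescence end point.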
KB-3-1 tox: KB-3-1 parental cell cytotoxicity. Potency, µM (series often up to 46.1 µM), actives largely listed as cytotoxic. KB-3-1 viability, CellTiter-Glo ATP luminescence, 72 h. actives 1.4% (n = 400,000); further: nearly all actives have a fitted effect of over 60% in size
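KB-3-1 cells, DMEM (no phenol red) + 10% FBS; compound by pin transfer, 72 h, 37 °C. Readout: CellTiter-Glo luminescence after 10 min. Data normalized, curve-fitted.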
HT1080 IDH1KD tx: kills HT-1080 cells with IDH1 knockdown | Potency, µM (top dose mostly 46.1 µM), inactives show at the highest dose activity, negative = toxicity, most hits filed as cytotoxic | HT-1080 IDH1 knockdown viability, ATP luminescence, 48 h | actives 2% (n = 360,000) | AID 686971;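 further: 0% = DMSO wells and -100% = cell-free medium wells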
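In this qHTS, HT-1080 cells depleted of IDH1 are exposed for 48 h at 37 °C to compound titrations. Toxicity is scored from CellTiter-Glo luminescence, with DMSO as full viability and medium alone as none.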
* marks the source's active call; other numbers are inactive results; i = inactive; ? = inconclusive; / = no result shown. The call rests on the fitted dose curve; in most records, active means well fitted curve in the direction sought with a large enough effect; inconclusive means small, poorly fitted or top-dose-only effect, or another doubt; inactive means no such curve, though single readings can be large; an effect the other way counts as inactive or inconclusive. Unless noted, on the % scale 0 is the no-effect control and ±100 the full control effect; potency means the concentration at half of the fitted maximal effect.

SMILES | HT1080-NT tox | KB-V1 cytotox | KB-3-1 tox | HT1080 IDH1KD tx
Nc1[nH]c(C(=O)c2ccc(Br)cc2)c(-c2ccc(Br)cc2)c1C(=O)NCCc1c[nH]c2ccccc12 | ? | 21µM* | ? | ?
CC(C)(C=O)C1=CC(=O)c2ccccc2C1=O | -29% | i | i | 13µM*
CN(C(=O)COC(=O)c1ccccc1OCC(=O)Nc1ccc(Br)cc1)c1ccccc1 | -20% | / | / | -13%
CCCc1c(-c2cccc(F)c2)ncn1Cc1ccccc1OC | ? | ? | i | ?
O=C(c1ccc(O)c(Br)c1)c1cc(Br)ccc1O | 5.8µM* | i | i | ?
COc1cccc(/C=C/c2onc(C)c2S(=O)(=O)N2CCC(C(=O)N3CCC(C)CC3)CC2)c1 | / | i | i | /
Cc1nn(C)cc1C(=O)/C=C/c1ccc([N+](=O)[O-])cc1 | 23µM* | ? | ? | ?
Cc1ccc(NC(=S)c2nc3ccccc3[nH]2)cc1 | -10% | 23µM* | ? | -23%
Cc1cc(C)c(NC(=O)Cn2c(=O)n(-c3ccc(F)cc3)c(=O)c3c(C)c(C(=O)N(C)C)sc32)c(C)c1 | / | i | i | /
CCN(CC)CCCN(C(=O)c1ccccc1C)c1nc(-c2ccc(OC)cc2)cs1 | -26% | i | i | -22%
Cc1cc(C)nc(NC(N)=NC(C)c2ccccc2)n1 (configuration not stated) | ? | i | ? | -20%
COc1ccc(-c2csc(N(CCc3ccc(OC)c(OC)c3)C(=O)COc3ccccc3)n2)cc1 | 5% | 3.7µM* | i | 12%
Cc1cc(NCCN2CCOCC2)n2nc(C)c(-c3ccc(Cl)cc3)c2n1 | 23µM* | 23µM* | ? | ?
O=C(Cn1ncn2c(cc3cc(F)ccc32)c1=O)NC1CCCCC1 | / | i | i | /
CCC(C(=O)Nc1c(C)cccc1C)n1c(-c2ccc(-c3ccccc3)cc2)nc2ccccc21 (configuration not stated) | -8% | i | i | -15%
N#Cc1cccc(NC(=O)CSc2ccccc2)c1 | -17% | ? | i | 6%
CCOC(=O)c1c(C)[nH]c(C(=O)OCC(=O)NCc2ccc(OC)c(OC)c2)c1C | -29% | 21µM* | ? | ?
CC(=O)N1N=C(c2ccccc2O)CC1c1cccs1 (configuration not stated) | -18% | i | i | -14%
Cc1ccc(/C=C2\S/C(=N/S(=O)(=O)c3cccs3)NC2=O)cc1 | 22% | i | i | 0%
COc1ccccc1C(=O)N1CCN(c2cccc(Cl)c2)CC1 | 2.6µM* | ? | ? | 2.6µM*
COc1ccc(C(=O)C2CCN(C(=O)c3ccc(OC)cc3)CC2)cc1 | 1% | 6.5µM* | ? | ?
COc1cccc(C(=O)c2cn(CC(=O)NCc3ccccc3Cl)c3nc(C)ccc3c2=O)c1 | / | i | i | /
CN(C)C1CCC(CC2CCc3ccccc32)CC1 (configuration not stated) | / | i | i | /
N=c1c2ccccc2nc2n1CCCCCCCCCCC2 | ? | ? | i | 23µM*
CCC[C@H]1COCCS(=O)(=O)N1Cc1cccc(F)c1 | / | i | i | /
SMILES | HT1080-NT tox | KB-V1 cytotox | KB-3-1 tox | HT1080 IDH1KD tx
Cc1nc2ccccn2c1C(=O)N/N=C/c1cc(C)n(-c2ccc(Br)cc2)c1C | -15% | ? | 21µM* | -22%
COC(=O)C1CC23C=CCN4CCC5(c6ccccc6NC15C2C)C43 (configuration not stated) | 0.58µM* | ? | 1µM* | 0.73µM*
Cc1[nH]c2ccccc2c1N=Nc1ccccc1F | ? | ? | i | ?
COc1ccccc1CCc1nnc(CCC(=O)N(C)Cc2cccc3ncccc23)o1 | -3% | 8.2µM* | i | -8%
Cc1nc2ccc(NC(=O)Cc3ccc(Br)cc3)cc2s1 | ? | i | i | -3%
Cc1cc(NC(=O)CCc2nc3cccnc3n2-c2ccccc2)ccc1Br | / | i | i | /
Cc1cc(C)cc(NC(=O)COc2cccc3c(=O)n(C)ccc23)c1 | / | i | i | /
CN(C)S(=O)(=O)c1cccc(NC(=S)Nc2cc(Cl)cc(Cl)c2)c1 | 6% | 18µM* | ? | 5%
COc1ccc(NC(=O)Cn2cc(S(=O)(=O)c3ccccc3)c(=O)c3cc(C)ccc32)cc1Cl | / | ? | i | /
O=c1c2cc([N+](=O)[O-])cc([N+](=O)[O-])c2[nH]n1-c1ccccc1 | -25% | 0.82µM* | ? | -27%
Cc1ccc(NC(=O)CCN2CCN(CCO)CC2)cc1C | / | ? | i | /
CC(C)COC(=O)C1C(=O)CC(C)(O)C(C(=O)OCC(C)C)C1c1cccnc1 (configuration not stated) | 5% | 16µM* | i | 9%
O=C(/C=C/c1ccc(F)cc1)c1ccccc1Br | -18% | ? | 23µM* | ?
O=C(CN(CCc1ccccc1)S(=O)(=O)c1ccc(Br)cc1)N/N=C/c1ccccc1C(=O)O | -1% | i | i | -25%
COc1ccc2c(Sc3ccccc3)c(C(=O)NCc3cc(Br)ccc3OC)[nH]c2c1 | / | i | i | /
O=C(Nc1ccc(S(=O)(=O)N2CCCCC2c2cccnc2)cc1)c1ccc(Br)cc1 (configuration not stated) | / | 12µM* | ? | /
O=C(NCc1ccccn1)C1CCCN(S(=O)(=O)c2cc(Cl)ccc2Cl)C1 (configuration not stated) | 5.8µM* | 0.73µM* | ? | 5.8µM*
COc1ccccc1N1CCN(C(=O)CN2C(=O)COc3ccc(S(=O)(=O)N4CCCC4)cc32)CC1 | / | ? | i | /
Cc1ccc(Oc2nc(CN3CCOCC3)nc3sc4c(c23)CCC(C)C4)cc1C (configuration not stated) | 3% | 15µM* | ? | 8%
C=CCOC(=O)c1sc(NC(=O)c2ccc(OC)cc2)nc1C | ? | i | i | 1.8µM*
CCOC(=O)Cn1c(S(=O)(=O)Cc2ccc(F)cc2)nc(-c2ccccc2)c1-c1ccccc1 | ? | i | i | 6.3µM*
